Data published in PubChem BioAssay.
Calls of active or inactive are those of the source. Unless noted, no rule for the calls is given here.

How the values were obtained:
[1] = anti-His antibody binders, primary screen, artefact control for SMM control protein annotation, biochemical, small-molecule microarray, 635 nm fluorescence (AID 1128); conditions: anti-His Alexa647 antibody binding, higher = more signal;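 also: score merges feature fluorescence with signal-to-noise for each printed compound spot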
[2] = system: Human papillomavirus type 1a E7 protein (residues 1-88); test: HPV1a E7 small-molecule binders, primary screen, biochemical, small-molecule microarray, residues 1-88, 635 nm (AID 1129); conditions: small-molecule microarray binding, fluorescence 635 nm; higher = more signal
[3] = molecular target: Focal adhesion kinase 1 (Homo sapiens) (UniProt Q05397); test: small-molecule microarray binders of FAK, primary screen, biochemical, 635/667 nm fluorescence, BSA, DTT (AID 1130); conditions: PTK2 binding, 635 nm fluorescence, higher = more signal;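 also: composite of spot emission at 667 nm and signal to noise over triplicate slides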
Sequence of Focal adhesion kinase 1 (Homo sapiens) (Q05397 whole entry, looked up): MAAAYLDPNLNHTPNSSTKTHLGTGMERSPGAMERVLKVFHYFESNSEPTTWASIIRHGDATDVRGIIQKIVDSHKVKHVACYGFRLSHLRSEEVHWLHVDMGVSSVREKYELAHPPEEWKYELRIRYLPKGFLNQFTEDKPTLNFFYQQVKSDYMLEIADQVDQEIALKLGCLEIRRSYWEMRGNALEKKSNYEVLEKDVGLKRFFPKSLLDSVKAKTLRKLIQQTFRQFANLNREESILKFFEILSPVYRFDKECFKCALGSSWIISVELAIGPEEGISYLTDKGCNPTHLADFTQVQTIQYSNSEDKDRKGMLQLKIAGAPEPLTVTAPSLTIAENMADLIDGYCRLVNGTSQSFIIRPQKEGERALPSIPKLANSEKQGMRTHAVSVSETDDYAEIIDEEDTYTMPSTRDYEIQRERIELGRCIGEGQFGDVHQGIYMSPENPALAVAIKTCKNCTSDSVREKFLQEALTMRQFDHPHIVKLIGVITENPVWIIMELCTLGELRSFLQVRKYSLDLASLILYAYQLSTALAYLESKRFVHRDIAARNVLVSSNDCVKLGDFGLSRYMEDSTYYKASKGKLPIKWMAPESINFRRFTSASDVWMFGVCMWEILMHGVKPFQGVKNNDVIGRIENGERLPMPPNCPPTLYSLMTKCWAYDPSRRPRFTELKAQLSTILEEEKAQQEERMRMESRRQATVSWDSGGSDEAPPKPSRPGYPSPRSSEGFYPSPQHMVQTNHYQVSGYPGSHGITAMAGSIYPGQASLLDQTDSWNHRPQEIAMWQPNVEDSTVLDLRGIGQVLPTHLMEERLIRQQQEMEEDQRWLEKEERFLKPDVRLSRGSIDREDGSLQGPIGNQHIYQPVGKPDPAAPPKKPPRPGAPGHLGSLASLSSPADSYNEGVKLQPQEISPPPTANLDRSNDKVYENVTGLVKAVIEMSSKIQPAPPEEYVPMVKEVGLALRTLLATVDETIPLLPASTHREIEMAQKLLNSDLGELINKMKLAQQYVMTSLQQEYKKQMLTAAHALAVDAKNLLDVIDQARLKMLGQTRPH

[4] = system: Fibrinogen (Alexa647-labelled); test: fibrinogen binders on compound microarrays, profiling panel, artefact control for SMM control-protein annotation, biochemical, small-molecule microarray, 635/667 nm fluorescence (AID 1131); conditions: fibrinogen-A647 binding fluorescence, higher = more signal;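 also: z-score merges 667 nm fluorescence with per-spot signal-to-noise over triplicate slides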
[5] = molecular target: Follistatin (Homo sapiens) (UniProt P19883); test: follistatin binders on small-molecule microarrays, primary screen, biochemical, small-molecule microarray, 635/667 nm fluorescence (AID 1132); conditions: FST binding, 635 nm fluorescence, higher = more signal
Sequence of Follistatin (Homo sapiens) (P19883 whole entry, looked up): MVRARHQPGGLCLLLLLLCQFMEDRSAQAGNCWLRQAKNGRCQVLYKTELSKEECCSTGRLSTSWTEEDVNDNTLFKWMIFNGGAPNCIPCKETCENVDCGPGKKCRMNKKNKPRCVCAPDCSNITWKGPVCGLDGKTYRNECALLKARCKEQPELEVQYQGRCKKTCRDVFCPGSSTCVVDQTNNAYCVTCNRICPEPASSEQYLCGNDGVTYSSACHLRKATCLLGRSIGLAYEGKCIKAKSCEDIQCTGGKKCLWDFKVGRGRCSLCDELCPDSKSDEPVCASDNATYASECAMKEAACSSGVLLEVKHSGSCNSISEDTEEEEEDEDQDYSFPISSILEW

[6] = molecular target: Fibroblast growth factor 2 (Homo sapiens) (UniProt P09038); test: FGF2 binders on small-molecule microarrays, primary screen, biochemical, small-molecule microarray, 635/667 nm fluorescence (AID 1133); conditions: small-molecule microarray binding, FGF2, fluorescence 635/667; higher = more signal
Sequence of Fibroblast growth factor 2 (Homo sapiens) (P09038 whole entry, looked up): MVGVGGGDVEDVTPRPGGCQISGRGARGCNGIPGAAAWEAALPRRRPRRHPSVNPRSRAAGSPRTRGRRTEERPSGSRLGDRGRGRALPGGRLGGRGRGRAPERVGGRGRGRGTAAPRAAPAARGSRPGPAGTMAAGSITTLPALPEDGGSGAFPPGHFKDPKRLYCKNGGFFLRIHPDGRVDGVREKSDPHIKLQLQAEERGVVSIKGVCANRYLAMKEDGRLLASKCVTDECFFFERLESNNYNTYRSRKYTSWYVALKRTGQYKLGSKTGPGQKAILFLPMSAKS

[7] = mitochondrial membrane potential change in A549 cells, profiling panel, cell-based, JC-1 fluorescence, basal, 24 h, 100 nL (AID 1138); conditions: higher = more signal;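 also: A549 lung adenocarcinoma cells under basal conditions with no added stimulus; test concentration not given here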
Lefty1 = Lefty1 binders on small-molecule microarrays, primary screen, biochemical, small-molecule microarray, 635/667 nm fluorescence (AID 1139); conditions: small-molecule microarray binding, fluorescence 635/667; higher = more signal
[8] = system: wheat germ agglutinin (Triticum aestivum), Alexa647-labelled; test: wheat germ agglutinin binders on compound microarrays, profiling panel, artefact control for SMM control-protein annotation, biochemical, small-molecule microarray, 635/667 nm fluorescence (AID 1140); conditions: WGA-A647 binding, 635 nm fluorescence, higher = more signal;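 also: score merges 667 nm feature emission with signal to noise over triplicate slides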
[9] = molecular target: Luciferin 4-monooxygenase (Photinus pyralis) (UniProt P08659); test: firefly luciferase enzyme inhibitors, primary screen, biochemical, luminescence, purified enzyme, 2006 set (AID 1141); conditions: SteadyGlo luminescence, 30 min, higher = more signal, called active from +8 up or from −8 down;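 also: cell-free assay with purified firefly luciferase at 100 ng per well in PBS; test concentration not given here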
Sequence of Luciferin 4-monooxygenase (Photinus pyralis) (P08659 whole entry, looked up): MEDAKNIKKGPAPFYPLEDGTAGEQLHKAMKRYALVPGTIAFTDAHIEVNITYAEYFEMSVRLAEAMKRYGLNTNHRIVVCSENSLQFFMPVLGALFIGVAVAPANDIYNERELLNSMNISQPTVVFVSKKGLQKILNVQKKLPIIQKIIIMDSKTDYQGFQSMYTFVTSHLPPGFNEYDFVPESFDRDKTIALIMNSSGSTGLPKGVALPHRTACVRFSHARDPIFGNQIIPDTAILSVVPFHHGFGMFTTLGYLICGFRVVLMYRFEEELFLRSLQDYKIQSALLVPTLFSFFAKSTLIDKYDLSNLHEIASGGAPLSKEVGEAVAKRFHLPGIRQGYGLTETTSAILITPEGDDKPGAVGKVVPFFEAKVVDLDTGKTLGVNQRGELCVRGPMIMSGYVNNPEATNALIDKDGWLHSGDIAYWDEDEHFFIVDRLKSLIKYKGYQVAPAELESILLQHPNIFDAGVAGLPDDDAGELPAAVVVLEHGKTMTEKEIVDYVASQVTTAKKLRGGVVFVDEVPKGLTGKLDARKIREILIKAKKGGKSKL

[10] = system: Wnt5a (protein binding on small-molecule microarray); test: Wnt5a binders on small-molecule microarray, primary screen, biophysical, 635/667 nm fluorescence (AID 1142); conditions: 635 nm fluorescence, higher = more signal;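 also: fluorescence read at 667 nm with signal to noise per printed feature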
[11] = cell viability in Huh7 cells, primary screen, cytotoxicity control for HCV replication inhibitor project, CellTiter-Glo luminescence, basal, 48 h (AID 1143); conditions: Huh7 HCV replicon, higher = more signal, called active from +8 up or from −8 down;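 also: Huh7 hepatoma cells carrying a hepatitis C replication reporter with no stimulus; test concentration not given here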
[12] = P. aeruginosa biofilm formation inhibitors, primary screen, PAO1 strain, BacTiter-Glo luminescence, LB-PBS (AID 1144); conditions: 12 h, higher = more signal
[13] = CREB reporter modulators without forskolin, primary screen, cell-based, PC12, CRE-LacZ reporter, unstimulated (AID 1145); conditions: no forskolin, luminescence, 4.5 h, higher = more signal, called active from +8 up or from −8 down
[14] = CREB reporter modulators under forskolin, primary screen, cell-based, PC12, CRE-LacZ reporter, forskolin-stimulated (AID 1146); conditions: luminescence, 4.5 h, higher = more signal, called active from +8 up or from −8 down;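 also: PC12 cells with 6xCRE LacZ reporter stimulated by forskolin 10 µM; beta-galactosidase reporter signal reflecting CREB driven transcription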
[15] = molecular target: Streptavidin (Streptomyces avidinii) (UniProt P22629); test: streptavidin binders on small-molecule microarray, primary screen, artefact control for SMM compound annotation, biophysical, 635/667 nm fluorescence (AID 1147); conditions: streptavidin binding, higher = more signal;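 also: signal reflects streptavidin binding to arrayed compounds as a control protein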
Sequence of Streptavidin (Streptomyces avidinii) (P22629 whole entry, looked up): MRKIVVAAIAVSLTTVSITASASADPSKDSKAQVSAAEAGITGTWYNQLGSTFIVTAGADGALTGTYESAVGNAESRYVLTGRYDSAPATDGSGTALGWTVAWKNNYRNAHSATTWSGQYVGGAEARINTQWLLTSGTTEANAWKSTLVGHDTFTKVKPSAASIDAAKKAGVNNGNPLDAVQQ

[16] = small-molecule binders of probe aInhba, primary screen, biochemical, small-molecule microarray, 635/667 nm fluorescence (AID 1148); conditions: higher = more signal;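 also: score merges 667nm spot fluorescence with signal-to-noise for antibody binding to printed compounds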
Torsin-1A (Homo sapiens) [17] = molecular target: Torsin-1A (Homo sapiens) (UniProt O14656); test: torsin A binders from cell lysate, primary screen, small-molecule microarray, wild-type, 635/667 nm (AID 1149); conditions: COS7 hTOR1A-WT lysate, 635 nm fluorescence, higher = more signal
Sequence of Torsin-1A (Homo sapiens) (O14656 whole entry, looked up): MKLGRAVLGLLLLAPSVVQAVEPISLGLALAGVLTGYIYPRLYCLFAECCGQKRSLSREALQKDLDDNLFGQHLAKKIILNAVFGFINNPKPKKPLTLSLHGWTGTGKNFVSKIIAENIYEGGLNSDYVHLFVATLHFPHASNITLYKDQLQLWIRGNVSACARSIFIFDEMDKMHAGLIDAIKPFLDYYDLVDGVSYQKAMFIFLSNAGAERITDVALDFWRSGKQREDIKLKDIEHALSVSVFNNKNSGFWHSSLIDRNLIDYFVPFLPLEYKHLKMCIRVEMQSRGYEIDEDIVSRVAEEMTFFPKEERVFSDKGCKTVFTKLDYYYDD

Torsin-1A (Homo sapiens) [18] = molecular target: Torsin-1A (Homo sapiens) (UniProt O14656); test: small-molecule binders of mutant TOR1A in lysate, primary screen, cell lysate, small-molecule microarray, COS7 lysate, 635/667 nm fluorescence (AID 1150); conditions: COS7 hTOR1A mutant lysate, 635 nm fluorescence, higher = more signal;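 also: score pools 667 nm emission and signal to noise measuring lysate protein binding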
[19] = system: Sonic hedgehog protein (Shh); test: small-molecule binders of Shh protein, primary screen, biochemical, small-molecule microarray, 635/667 nm fluorescence (AID 1151); conditions: small-molecule microarray binding, 635 nm fluorescence; higher = more signal;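 also: Shh protein binding to compounds spotted on small-molecule microarray slides; score combines spot fluorescence intensity with signal-to-noise across triplicate slides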

O=C1NC(=O)C2C1C=CC(C(O)c1ccco1)N2Nc1ccccn1 (stereo not given)
composite z-score [1]: -0.324 | composite z-score [2]: -0.0286 | composite z-score [3]: -0.429 | composite z-score [4]: -0.17 | composite z-score [5]: 0.292 | composite z-score [6]: -0.127 | z-score [7]: -0.109 | composite z-score (Lefty1): -0.042 | composite z-score [8]: 0.325 | z-score [9]: -1.42 (inactive) | composite z-score [10]: 0.0477 | z-score [11]: 0.829 (inactive) | z-score [12]: 0.0748 (inactive) | z-score [13]: -0.522 (inactive) | z-score [14]: 0.413 (inactive) | composite z-score [15]: -0.124 | composite z-score [16]: -0.221 | composite z-score (Torsin-1A (Homo sapiens) [17]): 0.322 | composite z-score (Torsin-1A (Homo sapiens) [18]): 0.316 | composite z-score [19]: 0.366

CCOC(=O)c1ccc(NC(=O)O[C@H]2[C@H](OC(=O)Nc3ccc4c(c3)OCO4)[C@@H](OC(=O)Nc3ccc4c(c3)OCO4)[C@@H](OC)O[C@@H]2CO)cc1
composite z-score [1]: 2.28 | composite z-score [2]: 1.22 | composite z-score [3]: 0.891 | composite z-score [4]: 0.992 | composite z-score [5]: 1.26 | composite z-score [6]: 1.12 | z-score [7]: -1.05 | composite z-score (Lefty1): 0.793 | composite z-score [8]: 1.16 | z-score [9]: -7.83 (inactive) | composite z-score [10]: 0.332 | z-score [11]: -1.23 (inactive) | z-score [12]: 0.164 (inactive) | z-score [13]: 0.148 (inactive) | z-score [14]: -0.557 (inactive) | composite z-score [15]: 0.398 | composite z-score [16]: 0.38 | composite z-score (Torsin-1A (Homo sapiens) [17]): 0.164 | composite z-score (Torsin-1A (Homo sapiens) [18]): 0.676 | composite z-score [19]: 1.73

O=C1NC(=O)C2C1C=CC(C(O)CCc1ccccc1)N2Nc1ccc(Cl)cc1Cl (stereo not given)
composite z-score [1]: 0.371 | composite z-score [2]: 1.18 | composite z-score [3]: 1.11 | composite z-score [4]: 0.363 | composite z-score [5]: 0.0611 | composite z-score [6]: -0.83 | z-score [7]: -0.267 | composite z-score (Lefty1): -0.556 | composite z-score [8]: 1.07 | z-score [9]: 0.369 (inactive) | composite z-score [10]: 0.564 | z-score [11]: -0.149 (inactive) | z-score [12]: 0.0136 (inactive) | z-score [13]: 0.243 (inactive) | z-score [14]: 0.0662 (inactive) | composite z-score [15]: 0.209 | composite z-score [16]: -0.0581 | composite z-score (Torsin-1A (Homo sapiens) [17]): 0.689 | composite z-score (Torsin-1A (Homo sapiens) [18]): 1.36 | composite z-score [19]: -0.625

CN(C)C(=O)[C@]1(CCS(=O)(=O)c2ccccc2)N=C(c2ccc(OCCCO)cc2)O[C@@H]1c1ccccc1N=[N+]=[N-]
composite z-score [1]: 1.21 | composite z-score [2]: 1.27 | composite z-score [3]: 1.46 | composite z-score [4]: 1.02 | composite z-score [5]: 1.44 | composite z-score [6]: 0.943 | z-score [7]: 1.08 | composite z-score (Lefty1): 0.762 | composite z-score [8]: 0.941 | z-score [9]: -12.3 (active) | composite z-score [10]: 0.758 | z-score [11]: -2.79 (inactive) | z-score [12]: 0.0474 (inactive) | z-score [13]: 1.92 (inactive) | z-score [14]: -0.977 (inactive) | composite z-score [15]: 2.06 | composite z-score [16]: 0.246 | composite z-score (Torsin-1A (Homo sapiens) [17]): 1.42 | composite z-score (Torsin-1A (Homo sapiens) [18]): 1.78 | composite z-score [19]: 0.605

CCCCCCc1nc(C2CC2)cc2c1[Si](C(C)C)(C(C)C)OC2
composite z-score [1]: -1.08 | composite z-score [2]: -1.14 | composite z-score [3]: -0.295 | composite z-score [4]: 0.691 | composite z-score [5]: -0.706 | composite z-score [6]: -0.644 | z-score [7]: -1.37 | composite z-score (Lefty1): -0.568 | composite z-score [8]: -0.222 | z-score [9]: 0.766 (inactive) | composite z-score [10]: -0.306 | z-score [11]: -2.44 (inactive) | z-score [12]: -0.486 (inactive) | z-score [13]: 1.59 (inactive) | z-score [14]: 0.997 (inactive) | composite z-score [15]: 0.312 | composite z-score [16]: -0.261 | composite z-score (Torsin-1A (Homo sapiens) [17]): -0.522 | composite z-score (Torsin-1A (Homo sapiens) [18]): -0.751 | composite z-score [19]: -0.694

C=CCC(OC(C)=O)[C@@H]1[C@@H](N(Cc2ccc(-c3cccc(C(F)(F)F)c3)o2)C(=O)c2ccc(-c3ccccc3)cc2)c2cc(OCCCO)ccc2N1C(=O)c1ccc2ccccc2n1 (stereo not given in full)
composite z-score [1]: 0.445 | composite z-score [2]: -0.507 | composite z-score [3]: 0.0509 | composite z-score [4]: 0.401 | composite z-score [5]: 0.772 | composite z-score [6]: -0.0036 | z-score [7]: 0.404 | composite z-score (Lefty1): 0.149 | composite z-score [8]: -0.0763 | z-score [9]: 0.141 (inactive) | composite z-score [10]: -0.0222 | z-score [11]: 0.0285 (inactive) | z-score [12]: -0.171 (inactive) | z-score [13]: 0.222 (inactive) | z-score [14]: 0.53 (inactive) | composite z-score [15]: 0.0257 | composite z-score [16]: -0.0762 | composite z-score (Torsin-1A (Homo sapiens) [17]): -0.48 | composite z-score (Torsin-1A (Homo sapiens) [18]): -0.0764 | composite z-score [19]: 0.406

COc1ccc([Si](C)(C)[C@@H]2[C@@H](CC(=O)N3Cc4ccccc4C[C@H]3CO)O[C@]3(C(=O)N(C)c4ccccc43)[C@H]2C)cc1
composite z-score [1]: 1.94 | composite z-score [2]: 1.17 | composite z-score [3]: 0.0712 | composite z-score [4]: 0.855 | composite z-score [5]: 1.52 | composite z-score [6]: 1.68 | z-score [7]: 0.0779 | composite z-score (Lefty1): 1.57 | composite z-score [8]: 1.02 | z-score [9]: -0.497 (inactive) | composite z-score [10]: 0.269 | z-score [11]: -7.08 (inactive) | z-score [12]: -1.58 (inactive) | z-score [13]: 10.2 (active) | z-score [14]: -1.92 (inactive) | composite z-score [15]: 1.64 | composite z-score [16]: 0.189 | composite z-score (Torsin-1A (Homo sapiens) [17]): 0.783 | composite z-score (Torsin-1A (Homo sapiens) [18]): 0.741 | composite z-score [19]: 2.03

CC1=C([C@H](O)CCc2ccccc2)[C@H](CO)[C@@H]2C(=O)N(C)C(=O)[C@@H]2C1
composite z-score [1]: 0.32 | composite z-score [2]: -0.183 | composite z-score [3]: 0.332 | composite z-score [4]: 0.431 | composite z-score [5]: 0.172 | composite z-score [6]: 0.227 | z-score [7]: 1.48 | composite z-score (Lefty1): 0.475 | composite z-score [8]: 0.133 | z-score [9]: -1.01 (inactive) | composite z-score [10]: -0.124 | z-score [11]: -0.0547 (inactive) | z-score [12]: -0.518 (inactive) | z-score [13]: -0.321 (inactive) | z-score [14]: -0.33 (inactive) | composite z-score [15]: 0.591 | composite z-score [16]: -0.218 | composite z-score (Torsin-1A (Homo sapiens) [17]): 0.285 | composite z-score (Torsin-1A (Homo sapiens) [18]): 0.0992 | composite z-score [19]: 0.656

O=C1C=C(c2ccccc2)C(=O)c2ccc([C@H]3Oc4ccccc4S(=O)(=O)N4CCC[C@@H]34)cc21
composite z-score [1]: -0.398 | composite z-score [2]: -0.315 | composite z-score [3]: -0.29 | composite z-score [4]: -0.506 | composite z-score [5]: 0.428 | composite z-score [6]: -0.0096 | z-score [7]: -1.69 | composite z-score (Lefty1): 0.203 | composite z-score [8]: -0.0704 | z-score [9]: -2.04 (inactive) | composite z-score [10]: 0.34 | z-score [11]: -6.42 (inactive) | z-score [12]: 0.016 (inactive) | z-score [13]: 9.47 (active) | z-score [14]: 33 (active) | composite z-score [15]: -0.309 | composite z-score [16]: -0.258 | composite z-score (Torsin-1A (Homo sapiens) [17]): 0.0359 | composite z-score (Torsin-1A (Homo sapiens) [18]): 1.97 | composite z-score [19]: 0.222
